sPLA2-III inh: human group III sPLA2 inhibitors, primary screen, biochemical, QFRET, BODIPY PC-A2 liposome substrate. 0.56% of 370,000 active. QFRET BODIPY PC-A2 liposome hydrolysis, fluorescence. Group 3 secretory phospholipase A2 (Homo sapiens), Q9NZ20. AID 743126, 2013. inhibition, % at 12.2 µM;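 active means inhibition above mean plus 3 SD of compounds lying within the high and low control bounds, cut at about 19% in these data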;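 further: 0% = median of test compound wells and 100% = no enzyme DMSO wells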
HTR5A ag ctr: HTR5A agonists in luminescence cell assay, primary screen, counter-screen for OPRM1-OPRD1 heterodimer agonist project, full-deck HTS; cell-based; activation, % at 9.3 µM; 0.61% of 340,000 active; in the data active means activation mostly above about 9.5%, no sharp cut-off; inactive means mostly below about 7.6%;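 further: 0% = cells with vehicle only and 100% = reference agonist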
Target sequence (P47898 whole entry, looked up): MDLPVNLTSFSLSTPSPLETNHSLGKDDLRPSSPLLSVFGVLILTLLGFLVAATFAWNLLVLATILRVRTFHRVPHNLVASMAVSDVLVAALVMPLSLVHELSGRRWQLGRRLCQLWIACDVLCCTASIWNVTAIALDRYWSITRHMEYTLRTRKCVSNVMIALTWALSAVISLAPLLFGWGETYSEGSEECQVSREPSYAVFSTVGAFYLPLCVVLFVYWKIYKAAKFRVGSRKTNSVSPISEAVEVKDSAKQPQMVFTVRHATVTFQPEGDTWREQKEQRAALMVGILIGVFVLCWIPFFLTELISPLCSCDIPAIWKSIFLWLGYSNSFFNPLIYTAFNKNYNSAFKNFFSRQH
MOR-DOR inv ag-1: inverse agonists of MOR-DOR heterodimerization, primary screen, cell-based, luminescence; Mu-type opioid receptor (Homo sapiens) + Delta-type opioid receptor (Homo sapiens), …; cell-based MOR-DOR heterodimer luminescence, inverse agonism; inhibition, % at 9.3 µM; 0.21% of 340,000 active; in the data active means inhibition above about 22%, passing the limit was not always enough;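 further: 0% = cells with DMSO and 100% = wells without cells with DMSO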
HTR2A ag: mouse Htr2a agonists via beta-arrestin recruitment, primary screen, cell-based, luminescence; 5-hydroxytryptamine receptor 2A (Mus musculus), P35363; activation, % at 7.6 µM; CHO-K1 mHTR2A beta-arrestin complementation; percent of 30 µM serotonin response; 0.66% of 360,000 active;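 active means activation above a run cutoff, the mean activation of all tested compounds plus 3 SD, cut at about 14% in these data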;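 further: 0% = plate median of compound wells and 100% = 30 µM serotonin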
HTR5A inv ag: HTR5A inverse agonists in luminescence cell assay, primary screen, counter-screen for OPRM1-OPRD1 heterodimer inverse agonist project, full-deck HTS; HTR5A cell line, inverse agonism; inhibition, % at 9.3 µM; 0.083% of 340,000 active; AID 504634, 2011; in the data active means inhibition mostly above about 23%, no sharp cut-off; inactive means mostly below about 18%;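 further: 0% = cells with DMSO and 100% = no-cell wells with DMSO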
MOR-DOR ag-1: agonists of OPRM1-OPRD1 heterodimerization, primary screen, cell-based, luminescence; Mu-type opioid receptor (Homo sapiens) + Delta-type opioid receptor (Homo sapiens), …; cells; activation, % at 9.3 µM; 0.3% of 340,000 active; AID 504326, 2011;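 further: 0% = vehicle-treated cells and 100% = reference agonist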
MOR-DOR inv ag-2: inverse agonists of MOR-DOR heterodimerization, counter-screen for HTR5A inverse agonist project, cell-based, luminescence. U2OS counter-screen cells, complementation luminescence. shares compounds with HTR5A inv ag. AID 504912, 2011. 190 tested, under 10 active. inhibition, % at 9.3 µM; call rule not given here;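 further: 0% = cells with DMSO and 100% = wells without cells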
HTR5A inv confrm: HTR5A inverse agonists, retest of hits, confirmation, cell-based, luminescence; shares compounds with HTR5A inv ag; HTR5A-expressing cells, inverse agonism; inhibition, % at 9.3 µM; 190 tested, under 10 active; call rule not given here;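 further: 0% = cells with DMSO and 100% = no cells with DMSO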
MOR-DOR ag-2: OPRM1-OPRD1 heterodimerization promoters, counter-screen for HTR5A agonist project, cell-based, luminescence | U2OS counter-screen cells, complementation luminescence, 3 h | AID 504913, 2011 | 13% of 800 active | shares compounds with HTR5A ag ctr | activation, % at 9.3 µM
HTR5A ag confirm: HTR5A agonists, retest of hits, confirmation, cell-based, luminescence; HTR5A agonist cell assay; 17% of 800 active; activation, % at 9.3 µM; shares compounds with HTR5A ag ctr; in the data active means activation above about 17%;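 further: 0% = cells with vehicle only and 100% = full reference agonist response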
hGIII sPLA2 conf: human group III sPLA2 inhibitors, confirmation, biochemical, QFRET, triplicate | shares compounds with sPLA2-III inh | recombinant hGIII-sPLA2, BODIPY PC-A2 QFRET fluorescence | inhibition, % at 12.2 µM | 34% of 2,000 active | AID 743280, 2014;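 active means mean inhibition across triplicates above the hit cutoff set in the earlier primary screen, cut at about 19% in these data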;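 further: 0% = enzyme with DMSO and 100% = DMSO wells lacking enzyme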
535nm interf: 535nm fluorescence optical interference, confirmation, artefact control for HGIII-sPLA2 inhibitor project, biochemical, QFRET; shares compounds with sPLA2-III inh; BODIPY FL product fluorescence interference; inhibition, % at 12.2 µM; 8.5% of 2,000 active; AID 743282, 2014;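 active means average inhibition above the solvent-only control mean plus 3 SD, cut at about 6% in these data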;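 further: 0% = DMSO with substrate plus product and 100% = DMSO with substrate alone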
BODIPY interf DR: 535nm fluorescence optical interference, dose response, artefact control for HGIII-sPLA2 inhibitor project, biochemical, QFRET. BODIPY FL product fluorescence interference, cell-free. 240 tested, under 10 active. shares compounds with sPLA2-III inh. AID 743455, 2014. IC50, µM;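 active means IC50 at or below 10 µM; inactive means IC50 above 10 µM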
An asterisk follows results filed as active; x = not tested or not shown. A selection: hits, their analogues and other compounds. The true share with any hit is near 2.2%. Unless noted, no stated cut-off is given here; in the data, active means activation above about 18%; inactive means the rest.

SMILES	sPLA2-III inh	HTR5A ag ctr	MOR-DOR inv ag-1	HTR2A ag	HTR5A inv ag	MOR-DOR ag-1	MOR-DOR inv ag-2	HTR5A inv confrm	others
COc1ccc(CNc2ncnc3sccc23)cc1	1.9	-9.3	-6.3	-9.7	24.9*	1.2	-11.9	-5.3
Cc1cccc(NC(=O)CNC(=O)c2cccs2)n1	7.8	-11.4	3.0	8.0	30.9*	-0.6	-454.2	0.2
COc1ccc(-n2c(Cc3cccn3C)nnc2SCC(=O)NC2CCCCC2)cc1	-13.0	-11.8	13.9	2.7	32.6*	-2.7	-8.4	-0.3
COC(=O)[C@]1(CNC(C)=O)CC(=O)N(Cc2ccc(Cl)cc2)[C@@H]1c1ccc(OC)cc1	8.9	x	x	x	x	x	x	x
COc1ccccc1Nc1nc(N)nc(CSc2nccn2C)n1	4.5	-0.7	4.9	0.4	1.9	-0.7	x	x
CNc1c(C(=O)O)ccc2c1C(=O)c1ccccc1C2=O	5.9	-8.6	11.9	-1.6	36.2*	-1.8	-193.5	-19.7
COC(=O)c1cc(-c2c[nH]c3ccccc23)n[nH]1	-35.0	30.5*	7.3	7.4	-160.1	-1.7	x	x	MOR-DOR ag-2=10.4;HTR5A ag confirm=-0.3
Oc1cccc2ccc(/C=C/c3ccccc3Br)nc12	26.1*	-16.9	25.0	-15.9	61.8*	-4.9	19.6	51.3*	hGIII sPLA2 conf=5.7;535nm interf=-0.8
CCOc1ccccc1OCC(=O)OCc1csc(CC(=O)Nc2ccccc2C)n1	-46.4	2.9	-5.5	2.4	-8.7	0.9	x	x
O=C(CC(=O)c1ccccc1)Nc1cccnc1	-4.0	0.6	6.0	4.5	-1.4	-0.9	x	x
CC(C)(C)OC(=O)N1CCC(N[C@@H](Cc2ccccc2)C(=O)NCCc2c[nH]c3ccccc23)(C(=O)NC2CCCCC2)CC1	-60.4	x	x	x	x	x	x	x
O=[N+]([O-])c1ccc(O)c(N=Cc2sc3ccccc3c2O)c1	26.0*	-0.8	14.0	-2.2	46.1*	-2.6	-7.0	19.0	hGIII sPLA2 conf=35.9*;535nm interf=4.2;BODIPY interf DR=>122
Cc1noc(/C=C/c2ccco2)c1S(=O)(=O)N1CCC(C(=O)NCc2ccco2)CC1	-13.7	-9.8	13.3	-4.8	27.0*	-3.0	-9.1	-7.6
O=S1(=O)c2c(cccc2N2CCSCC2)Oc2ccccc2CN1Cc1cn(Cc2cccc(C(F)(F)F)c2)nn1	-5.8	x	x	x	x	x	x	x
